Results reported in PubChem BioAssay (Tox21).
Inconclusive results are not listed. A number with no mark means an inactive call. Activity calls are given as the source filed them. Calls follow the shape of the full dose curve.

The molecules below were run against Beta-2 adrenergic receptor (Homo sapiens) (UniProt P07550) (assay: Adrenergic beta2 receptor (ADRB2) small molecule agonists, cell-based qHTS assay (AID 1963593)). Conditions: CHO-ADRB2 cells, cAMP HTRF, 30 min; series mostly up to 92.4 µM; activation: at the top concentration.
Sequence of Beta-2 adrenergic receptor (Homo sapiens) (P07550 whole entry, looked up): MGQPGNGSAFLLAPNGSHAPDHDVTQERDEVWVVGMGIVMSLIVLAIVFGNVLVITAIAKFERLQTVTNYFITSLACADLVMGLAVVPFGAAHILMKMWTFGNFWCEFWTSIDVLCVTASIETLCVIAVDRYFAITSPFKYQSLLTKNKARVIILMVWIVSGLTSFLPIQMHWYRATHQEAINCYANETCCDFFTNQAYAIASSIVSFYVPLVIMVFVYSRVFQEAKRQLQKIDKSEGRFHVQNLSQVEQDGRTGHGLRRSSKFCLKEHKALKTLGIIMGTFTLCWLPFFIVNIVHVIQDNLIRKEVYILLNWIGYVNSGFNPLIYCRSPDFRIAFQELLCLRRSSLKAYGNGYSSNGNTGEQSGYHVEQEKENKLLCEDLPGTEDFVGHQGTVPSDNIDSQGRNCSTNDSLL
Source text: National Center for Advancing Translational Sciences [NCATS]
Division of Preclinical Innovation [DPI]
U.S. Environmental Protection Agency [EPA]
National Institutes of Environmental Health Sciences [NIEHS]
National Toxicology Program [NTP]
U.S. Food and Drug Administration [FDA]
Beta adrenergic receptors (Beta-ARs) belong to the G-protein coupled receptor (GPCR) superfamily, includes three subtypes - beta1, beta2, and beta3. Beta1-AR is the predominant receptor subtype expressed in the heart, and beta2-AR is expressed in the kidney, lung, blood vessel and in the heart, and beta3 is found in the adipocytes. Beta1 and 2 ARs couple to Gs protein and elevate cyclic adenosine mono phosphate (cAMP), which activates protein kinase A and leads to the downstream signaling responsible for the physiological actions. Beta-AR agonists or antagonists are the most prescribed therapeutic agents for heart failure and asthma, and these were one of the first target receptors for the rational drug design. Tox21 10K compound library was screened using the cAMP-Gs dynamic assay (Cisbio Bioassays, Shelton, CT) to identify agonists/antagonists of the Gs-coupled human adrenergic, beta2 receptor (ADRB2) in the CHO-ADRB2 cell line (Codex BioSolutions, Inc. Gaithersburg, MD), which stably over-expresses ADRB2. The principle of cAMP-Gs dynamic assay is based on HTRF technology, which facilitates the fluorescence resonance energy transfer (FRET) between donor Europium cryptate and acceptor d2-labeled cAMP. The cAMP generated within cells competes with the red acceptor, d2-labled cAMP, for binding to the monoclonal anti-cAMP-cryptate (Europium donor). An increase in intracellular cAMP leads to the disruption of FRET signal, and the signal is inversely proportional to the cAMP concentration. Isoproterenol HCl (Sigma-Aldrich, St. Louis, MO) was used as a positive control in the screening.
Tox21 Assay Protocol Summary:
CHO-ADRB2 cells were dispensed at 1,000/well in 4uL assay medium into white/solid 1536-well plates (Greiner Bio-One North America Inc., Monroe, NC) using a Multidrop Combi dispenser (ThermoFisher Scientific, Waltham, MA). The assay plates were incubated at 37C and 5% CO2 for an overnight (18-20hr). Then positive control and test compounds dissolved in DMSO were transferred to the assay plates at 23nL using a Pintool station (Wako, San Diego, CA). Following the compound and positive control transfer, 1uL stimulation mix containing 100uM IBMX and 25uM Ro-20-1724 was added to each well of the assay plates using BioRAPTR Flying Reagent Dispenser (FRD, Beckman Coulter, Brea, CA). The assay plates were incubated at room temperature for 0.5hr. Then 2.5ul each d2-labled cAMP and anti-cAMP-cryptate solutions were added separately to each well of the assay plates using an FRD and the assay plates were incubated at room temperature for 1hr.
% is scaled to controls: 0 for no effect and ±100 for the full control effect; potency is read from the fitted curve at half-maximal effect.

Question: How did the “activation” value turn out when `CC(C)(C)C(O)(CCc1ccc(Cl)cc1)Cn1cncn1` (stereo not given) was run?
Answer: -84.4%

Question: How did the Potency turn out when `c1nc[nH]n1` was run?
Answer: inactive

Question: How did the “activation” value turn out when `[P]#[In]` was run?
Answer: 25.3%

Question: With `CCC(=O)O[C@@H]1C=C2CCC3C(CCC4(C)C3CC[C@@H]4OC(=O)CC)C2CC1` (stereo not given in full) as the molecule, how does the “activation” value read?
Answer: 16.5% [at 42.5 µM]

Question: For `C[C@]12C=CC3=C4CCC(=O)C=C4CC[C@H]3[C@@H]1CC[C@@H]2O`, which Potency is on record?
Answer: inactive

Question: How did the “activation” value turn out when `O=C(Cl)c1ccccc1` was run?
Answer: -25.1%

Question: `Cc1cc(Cl)ccc1N` was tested. Which Potency did it give?
Answer: inactive

Question: How did the Potency turn out when `CCCCC(CC)COC(=O)Cl` (stereo not given) was run?
Answer: inactive

Question: With `O=C(O)C(Cl)Cl` as the molecule, how does the Potency read?
Answer: inactive

Question: For `CCCCCCCCCCCCCCCC[N+](C)(C)C`, which Potency is on record?
Answer: inactive

Question: With `NC(=O)CCl` as the molecule, how does the “activation” value read?
Answer: 4.15%

Question: Which Potency does the source give for `Cc1cccc(C)c1NC(=O)CN1CCCC1=O` here?
Answer: inactive

Question: With `CCCC(=O)Cl` as the molecule, how does the “activation” value read?
Answer: 4.51%

Question: Which “activation” value does the source give for `COP(=O)(O)OC` here?
Answer: -0.432%

Question: With `C=CCOCC1CO1` (stereo not given) as the molecule, how does the “activation” value read?
Answer: 3.56%

Question: Which Potency does the source give for `O=[N+]([O-])c1cc([As](=O)(O)O)ccc1O` here?
Answer: inactive

Question: `CC(=O)C1CCOC1=O` (stereo not given) was tested. Which “activation” value did it give?
Answer: -35.2%

Question: How did the “activation” value turn out when `CCOP(=O)(CN(CCO)CCO)OCC` was run?
Answer: -20.8%

Question: `CCCCCCCCCCCCBr` was tested. Which “activation” value did it give?
Answer: 4.31%

Question: With `Clc1ccc(C(Cl)(Cl)Cl)cn1` as the molecule, how does the “activation” value read?
Answer: 0.27%

Question: Which “activation” value does the source give for `CCCCOCC1CO1` (stereo not given) here?
Answer: -11.7%

Question: `CCSC(=O)N1CCCCCC1` was tested. Which “activation” value did it give?
Answer: 13.2%

Question: How did the “activation” value turn out when `CCC(C)c1ccc(O)cc1` (stereo not given) was run?
Answer: 2.88%

Question: How did the Potency turn out when `O=C(NC(=O)c1c(F)cccc1F)Nc1ccc(Cl)cc1` was run?
Answer: inactive

Question: With `C=C1CC[C@@]2(O)[C@H]3Cc4ccc(O)c5c4[C@@]2(CCN3CC2CC2)[C@H]1O5` as the molecule, how does the “activation” value read?
Answer: 8.55% [at 42.5 µM]

Question: How did the “activation” value turn out when `Clc1ccc(C2(Cn3cncn3)OCCO2)c(Cl)c1` was run?
Answer: -0.596%

Question: With `CCN(CCO)CCO` as the molecule, how does the “activation” value read?
Answer: -29.8%

Question: For `C#C[C@]1(O)CC[C@H]2[C@@H]3CCC4=CC(=O)CC[C@]4(C)[C@H]3CC[C@@]21C`, which Potency is on record?
Answer: inactive

Question: How did the “activation” value turn out when `O=C1CCCN1` was run?
Answer: 25.5%

Question: `Nc1ccc([As](=O)(O)O)cc1` was tested. Which “activation” value did it give?
Answer: -3.62% [at 42.5 µM]

Question: How did the “activation” value turn out when `CN(C)C(=O)Cl` was run?
Answer: 9.26%

Question: Which Potency does the source give for `CCCCCCCCCCCCCCCCn1cc[n+](C)c1` here?
Answer: inactive

Question: Which Potency does the source give for `COc1ccc(CO)cc1` here?
Answer: inactive

Question: `CC(C)(C)OOC(C)(C)C` was tested. Which Potency did it give?
Answer: inactive

Question: With `Nc1ccc(Cl)cc1` as the molecule, how does the “activation” value read?
Answer: 9.28%

Question: With `Nc1ncn[nH]1` as the molecule, how does the Potency read?
Answer: inactive

Question: For `CC1CC(=O)O1` (stereo not given), which “activation” value is on record?
Answer: 7.51%

Question: How did the “activation” value turn out when `O=C(O)C(F)(F)C(F)(F)C(F)(F)C(F)(F)C(F)(F)C(F)(F)C(F)(F)C(F)(F)F` was run?
Answer: -29.2%

Question: `CSc1nc(NC(C)C)nc(NC(C)C)n1` was tested. Which “activation” value did it give?
Answer: -32.3%

Question: `O=C1c2ccccc2C(=O)N1SC(Cl)(Cl)Cl` was tested. Which Potency did it give?
Answer: 21.7 µM (active)
